Measurements from PubChem BioAssay.

Assay: probe aLefty1 binding on compound microarray – biochemical, small-molecule microarray, 635/667 nm fluorescence, primary screen (AID 1153);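 note: score merges spot fluorescence with signal-to-noise ratio from the scanned slide images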
Conditions: higher = more signal

Row | SMILES | composite z-score
1 | CC1CC/C=C\[C@H]2OC34C=CCN(C(C)C)C(=O)[C@H]3N(C(C)CO)C(=O)[C@@H]4C2C(=O)O1 (stereo partly specified) | 0.0043
2 | [N-]=[N+]=NCc1ccccc1C[C@]1(C(=O)N2CCCCC2)COC(c2ccc(OCCCO)cc2)=N1 | -0.543
3 | O=C1NC(=O)C2C1C=CC(C(O)c1ccc(F)cc1)N2Nc1ccc(Cl)cc1Cl (stereo unspecified) | -0.017
4 | O=C(NCC(F)(F)F)[C@@H]1c2ccccc2C(=O)N(Cc2cc(C(F)(F)F)cc(C(F)(F)F)c2)[C@H]1c1ccc(CO)cc1 | 0.114
5 | C=CCNC(=O)[C@H]1[C@@H]2C(=O)O[C@@H](c3ccccc3)[C@@H](c3ccccc3)N2[C@@H](c2ccc(O)cc2)[C@]12C(=O)N(C(=O)OCCOC)c1ccc(C#Cc3ccc(OC)cc3)cc12 | 0.216
6 | COCCOC(=O)N1C(=O)[C@@]2(c3cc(C#CCNC(N)=O)ccc31)[C@H](C(N)=O)[C@H]1C(=O)O[C@H](c3ccccc3)[C@H](c3ccccc3)N1[C@@H]2c1ccc(O)cc1 | 0.316
7 | CC(C)(C)OC(=O)CC[C@@]1(C(N)=O)N=C(c2ccc(OCCCO)cc2)O[C@@H]1c1ccccc1CN=[N+]=[N-] | 0.997
8 | COC(=O)[C@@]1(Cc2ccc(F)cc2)[C@H]2c3cc(C(=O)N(C)C)n(CCF)c3C[C@H]2CN1C(=O)c1ccccc1 | -0.012
9 | COc1ccc(C(=O)Nc2cccc(CN3C(=O)[C@]4(O[C@H](CC(=O)N(CCO)Cc5ccccc5)[C@@H]([Si](C)(C)c5ccc(OC)cc5)[C@@H]4C)c4ccccc43)c2)cc1 | 0.0892
10 | [N-]=[N+]=NCc1ccccc1C[C@@]1(C(=O)NCCN2CCOCC2)N=C(c2ccc(OCCCO)cc2)O[C@@H]1c1ccccc1 | 0.546
11 | COC(=O)C1(CC(C)C)C=C2C(=C(C)C(=O)C2C)CN1 (stereo unspecified) | 1.59
12 | COC(=O)C(CC#Cc1ccc2c(c1)[C@]1(C(=O)N2)[C@H](c2ccc(OCCO)cc2)N2[C@H](c3ccccc3)[C@H](c3ccccc3)OC(=O)[C@H]2[C@@H]1C(N)=O)C(=O)OC | 0.0319
13 | CCCN1C(=O)[C@@]2(c3ccc([N+](=O)[O-])cc3)CC(=O)N(C3CCCCC3)[C@@H]2c2ccc(CO)cc21 | -0.5
14 | C=CCNC(=O)[C@H]1[C@@H]2C(=O)O[C@@H](c3ccccc3)[C@@H](c3ccccc3)N2[C@@H](c2ccc(OCCO)cc2)[C@]12C(=O)N(C(=O)OCCOC)c1ccc(C#CCC(C(=O)OC)C(=O)OC)cc12 | 0.123
15 | C=CCOC(=O)[C@H]1[C@@H]2C(=O)O[C@@H](c3ccccc3)[C@@H](c3ccccc3)N2[C@@H](c2ccc(OCCOC(=O)[C@H]3C[C@H]4C(=O)NCC(=O)N4[C@H]3c3ccc(O)cc3)cc2)[C@]12C(=O)Nc1ccccc12 | 1.09
16 | COc1ccc(C(=O)Nc2ccc(CN3C(=O)[C@@]4(O[C@@H](CC(=O)N(CCO)Cc5ccccc5)[C@H]([Si](C)(C)c5ccc(OC)cc5)[C@H]4C)c4ccccc43)cc2)cc1 | -0.115
17 | CCOC(=O)C1=CCC(c2ccncc2)N(S(=O)(=O)c2ccc(C)cc2)C1 (stereo unspecified) | 0.13
18 | O=C1O[C@H](c2ccccc2)[C@H](c2ccccc2)N2[C@H]1[C@@H](C(=O)O)[C@]1(C(=O)Nc3ccc(C#CC4(O)CCCCCC4)cc31)[C@H]2c1ccccc1OCCO | 0.708
19 | O=C1O[C@H](c2ccccc2)[C@H](c2ccccc2)N2[C@H]1[C@@H](C(=O)O)[C@]1(C(=O)Nc3ccccc31)[C@H]2c1ccc(OCCO)cc1 | 0.183
20 | CCCCCCc1nc(-c2ccc(OC)nc2)c(C)c2c1[Si](C(C)C)(C(C)C)OC2 | -0.115
21 | COC(=O)Cn1c(C(=O)N(C)C)cc2c1C[C@H]1CN(C(=O)c3ccccc3)[C@@](Cc3ccccc3)(C(=O)OC)[C@@H]21 | 0.155
22 | COc1ccc([Si](C)(C)[C@H]2[C@H](CC(=O)N3CCC[C@H]3CO)O[C@@]3(C(=O)N(C)c4ccccc43)[C@@H]2C)cc1 | -0.0143
23 | C=CC[C@H](OC(=O)Nc1ccc(SC)cc1)c1ccc(O)c(F)c1 | 0.0226
24 | Cc1ccc(S(=O)(=O)N2[C@@H](c3ccccc3)C(C(=O)O)=CC[C@H]2c2ccc(F)cc2)cc1 | 0.214
25 | COC(=O)C(CC#Cc1ccc2c(c1)[C@]1(C(=O)N2)[C@H](C(N)=O)[C@H]2C(=O)O[C@H](c3ccccc3)[C@H](c3ccccc3)N2[C@@H]1c1ccccc1OCCO)C(=O)OC | 0.0622
26 | O=C1OC[C@@H](c2ccccc2)n2cc(/C=C/c3ccccc3)cc21 | -0.0868
